Data reported in ChEMBL document CHEMBL5308541, “MAIP: An Open-Source Tool to Enrich High-Throughput Screening Output and Identify Novel, Druglike Molecules with Antimalarial Activity” (ACS Med Chem Lett, 2023).
The whole screen tested about 4,800 compounds, of which about 420 (8.8%) showed an effect of 50% or more. For the sample, strong results were picked, then their nearest neighbours and some compounds at random.

test system: Plasmodium falciparum; assay: Confirmatory screen in NF54 nanoGlo assay, in single point, at 2uM, 72h; assay type: functional, Erythrocyte; settings: timepoint 72 hour

SMILES	% Inhibition [%]
Cc1cc(F)ccc1N1CCC(NCCCNc2cccnc2)CC1	18
Cc1cc(C)c(CN2CCN(C)CC2)cc1CNCCCn1ccnc1C	38
O=C(NCc1ccc(N2CCNCC2)c(F)c1)c1ccc(-c2noc(C(F)(F)F)n2)cc1	57
COc1ccc(CNCc2cc3ccccc3[nH]2)cc1CN(C)C	59
Cc1ccc(-c2cc(C(=O)NC3CCN(C4CCN(C)CC4)CC3)n[nH]2)cc1C	98
O=C(NCCN1CCCCC1)c1cccc(-c2cnc3ccc(F)cn23)c1	26
Cc1cc(NC[C@H]2CN(CC(C)C)CCO2)c2ccccc2n1	26
Clc1cccc(N2CC[C@H](CNC3CCN(Cc4ccco4)CC3)C2)c1	66
CC(C)c1ccc(-c2noc(CCN3CCN(CCCN(C)C)CC3)n2)cc1	25
Cc1sc2nc(-c3ccccn3)nc(NCCc3nccn3C)c2c1-c1ccccc1	71
CCC1(NC(=O)c2cc(C)c3ccccc3n2)CCOCC1	10
CN(C)C1CCN(CCN[C@H]2CCc3ccc(F)cc32)CC1	85
Cn1cncc1[C@@H]1CNC[C@H]1CNC(=O)c1ccccc1NC1CCCCC1	79
COc1ccc2[nH]cc(C3=CCN(c4ccc5nnc(-c6ccccc6F)n5n4)CC3)c2c1	51
Clc1ccc2[nH]c3c(c2c1)CCCC3NC1CCN(C2CCOC2)CC1 (stereo unspecified)	81
N#Cc1ccc(N2C[C@H](COCC3CC3)C3(CCN(Cc4cccc(O)c4)CC3)C2)cc1C(F)(F)F	80
CCN1C[C@H](Nc2nc(C)nc3sccc23)[C@@H](OC)C1	98
CCN1CCC(N2CCC(C(=O)NCCc3ccc(OC(F)(F)F)cc3)CC2)CC1	48
CN(C[C@H](O)COc1ccccc1CN1CCC(c2ccncc2)CC1)C1CCCCC1	39
CN1CCC(Oc2ccc(NC(=O)c3cn4ccnc4s3)cn2)CC1	86
Cc1cc(N2CCC(Nc3ccnc4ccncc34)CC2)nc(C)n1	9
CCCC(=O)NC1COCC1Cc1ccncc1 (stereo unspecified)	83
CCNc1nc(C)cc(Nc2ccc(NC(=O)Nc3ccc(F)cc3F)cc2)n1	98
c1ccc2c(Nc3ccc4[nH]cnc4c3)c3ccccc3nc2c1	98
O[C@H]1CCN(Cc2cccc(NCc3cn4ccnc4s3)c2)C1	38
Cc1noc(-c2ccnc(NC[C@@H](c3ccccn3)N3CCOCC3)c2)n1	93

SMILES	% Inhibition [%]
CNc1nc(N[C@H]2CCCN(Cc3ccc(Cl)cc3)C2)nc2c1CCC2	79
COc1ccc(-c2cncc(C(=O)NCC3CCN(CCN(C)C)CC3)c2)cc1	94
CCN1CCC[C@H](Nc2cccc(-n3ccnc3)n2)C1	33
Cc1ccc2[nH]cc(-c3cc(N4CCOCC4)nc(N)n3)c2c1	57
Cc1ccc2nc(-c3cccc(NC(=O)c4ccc(OC(F)(F)F)c(Cl)c4)c3)[nH]c2n1	72
CC(C)c1ccc(-c2nc(CN3CCCCC3)cc(CN3CCCCC3)c2O)cc1	93
Cc1cc(O)c(Cl)cc1-c1cccc2c(N)ccnc12	91
Cc1nc(N2CCN(C)CC2)cc(N2CCN(S(=O)(=O)c3ccccc3C(F)(F)F)CC2)n1	67
c1ccc(CCC23CN(Cc4ccccn4)CC2CN(Cc2ccns2)C3)cc1 (stereo unspecified)	88
OC1(c2ccc(Cl)cc2)CCN(C[C@@H]2CCCN3CCCC[C@H]23)CC1	73
O=C(NCC1CC1)c1cc2c(OCc3ccc(Cl)cc3)cccc2[nH]1	57
Cc1nc2ccc(Oc3ccccc3)cc2c(O)c1CN(C)C1CCN(C)CC1	22
Cc1ccc2nccc(N3CCC(N4CCC(O)CC4)CC3)c2c1	10
Nc1ccnc(-c2cccc3[nH]ccc23)c1	6
Cc1ccccc1CN1CCC(CNc2c3c(nc4ccccc24)CCC3)CC1	95
COc1ccnc(NCCCc2nc(-c3ccncc3)cs2)n1	65
O=C(Nc1cnc2c(c1)COCC2)c1cc2c(OC(F)(F)F)cccc2[nH]1	95
CNc1nc(C)c(-c2ccnc(Nc3cccc(S(C)(=O)=O)c3)n2)s1	58
Cc1ccc2[nH]c(CNC[C@@H](CO)C3CCC3)cc2c1C	65
Cc1cc(N2CCC(N(C)Cc3cc(-c4ccccc4)n[nH]3)CC2)nc(N)n1	21
Oc1ccc(OC(F)(F)F)cc1-c1ccc2nccn2n1	83
CCOc1cc2nccc(N3C[C@H]4CN(C)C[C@H]4C3)c2cc1OCC	98
COc1ccc2c(O)c(Br)c(C)nc2c1	78
Nc1nc(NCC2CCN(CCc3ccccc3)CC2)cc([C@H]2C[C@@H](N)C2)n1	23
CC(CNc1nc(NCC(C)N2CCOCC2)c2cc(Cl)ccc2n1)N1CCOCC1 (stereo unspecified)	87
CCCN1CCC(Nc2cc(C)nc3ccccc23)CC1	77

SMILES	% Inhibition [%]
CCOc1ccc2nc(CN(CC)CC3CCN(C4CCN(C)CC4)CC3)ccc2c1	82
CN(C)CCN1CCC(CNCc2ccc3ncccc3c2)CC1	5
Cc1c(CN2CCC(O)(Cn3ccnc3)CC2)[nH]c2c(Cl)cccc12	96
CN1CCN(CCc2ccc(N[C@H]3CCCN(Cc4ccccc4)C3(C)C)cc2)CC1	10
OC[C@H](CNCc1cc2ccc(F)cc2[nH]1)c1ccccc1Cl	72
NCC1(O)CCN(c2ccnc3cc(F)c(Cl)cc23)CC1	94
COc1ccc2cc(-c3cc(N)ccn3)[nH]c2c1	55
Cc1ccccc1-c1cccc(CNCCCN2CCC[C@H](O)C2)c1	12
O[C@H](COc1ccccc1CNCc1cc(-c2ccccc2)[nH]n1)CN1CCCCC1	80
CCN1CCN([C@H]2CCN(c3ccnc4ccncc34)C2)CC1	97
Cc1cc(NC[C@H](O)COc2ccc(F)cc2)nc2ccccc12	76
COc1ccc2[nH]cc(-c3ccc(N)nc3)c2c1	-7
Cc1cnccc1NCCNCc1ccc(OC(C)C)c(Cl)c1	73
COc1ccc(-c2cc(C(=O)Nc3ccc(N4CCN5CCCC5C4)cc3)c3c(C)noc3n2)cc1 (stereo unspecified)	41
Brc1ccc2[nH]c3c(c2c1)CCCC3NC1CCc2[nH]cnc2C1 (stereo unspecified)	97
CN1CCC(N(C)C[C@H](Nc2ncnc3ccccc23)c2ccccc2)CC1	99
Cc1ccc2nc(CCCNC3CCN(c4cc(C)nc(N)n4)CC3)oc2c1	29
c1ccc(CNc2ccc(-c3noc(C45CCCN(CCC4)C5)n3)cn2)cc1	82
Cc1nc(-c2ccccn2)nc(NC2CCN(CC(F)F)CC2)c1C	35
Cc1cc(N2CCC(NC3CCNC(c4ccccc4)C3)CC2)nc(C)n1 (stereo unspecified)	30
Cc1ccc(-c2cccc3c(C(=O)NCCCN4CCC(N5CCCCC5)CC4)cc(C)nc23)cc1	98
Nc1ccc(-c2cc(OC(F)(F)F)ccc2O)cn1	11
CC(C)CCOc1ccc2[nH]c(-c3cc(N4CCC[C@@H]4CS(C)(=O)=O)ccn3)cc2c1	99
COc1cc2nc(NCC3(N4CCN(C)CC4)CCCC3)cc(C)c2cc1OC	84
Nc1ccnc2ccc(-c3ccc(C(=O)NCC4CCOCC4)cc3)cc12	77
O=C1CN(C(=O)c2ccnc3ccccc23)CCN1Cc1ccccc1F	53

SMILES	% Inhibition [%]
CN(CCCn1ccnc1)c1ccnc2cc(Br)ccc12	99
CC1(N2CCC2)CCC(NC[C@H]2CCN(Cc3ccccc3)C2)CC1 (stereo partly specified)	66
CCN(Cc1[nH]c2ccc(Cl)cc2c1C)CC1CCN(C2CCN(C)CC2)CC1	89
COc1ccc2cc(NC(=O)c3cc(-c4c(C)nn(C)c4C)[nH]n3)cnc2c1	73
COCCN1CCC[C@@]2(CCN(c3ccnc4cc(Cl)ccc34)C2)C1	99
Cc1cccc(N2CCC(NCc3cc(C)cc(CN4CCN(C)CC4)c3C)CC2)c1	61
CN1CCN(CCOc2ccccc2CN(C)Cc2cc3cc(F)ccc3[nH]2)CC1	87
Cc1ccc2[nH]c(-c3cc4n(n3)CCN(c3ccnc(N)n3)C4)nc2c1C	89
Cn1nnc(C(=O)N2CCCCC23CCCCCC3)n1	68
Cc1cc(N2CCC(NCCCN3CCCc4ccccc43)CC2)nc(N)n1	74
CCNc1cc(C)nc(NCCNC(=O)Nc2cc(F)cc(F)c2)n1	76
CN(C)CCN1CCC(NC2CCC(O)(c3cccc(Cl)c3)CC2)CC1 (stereo unspecified)	30
CN1C(C)(C)CC(NC(=O)c2ccc(-c3cc(-c4cccc(C(F)(F)F)c4)n[nH]3)cc2)CC1(C)C	45
Cc1ccc2nc(NC[C@H]3CCN(C4CC4)C3)cc(C)c2c1	93
CCOc1cccc(N2CCN(C(=O)c3cc(-c4ccc(F)cc4)[nH]n3)CC2)n1	32
OC1CN(Cc2cnc(C3CCCCC3)nc2)CCC1Nc1ncccn1 (stereo unspecified)	1
CCN(Cc1cnn(-c2cccc(Cl)c2)c1)CC1CCN(C2CCN(C)CC2)CC1	79
CCN(C)CC1CCN(c2nc(NCCOC)nc(N3CCC(CN(C)CC)C3)n2)C1 (stereo unspecified)	1
O[C@H]1CCN(Cc2ccccc2CNc2cccc(-n3ccnc3)n2)C1	94
Fc1cccc(Cl)c1CN1CCC(NC[C@H]2CCCOC2)CC1	24
CN(C)Cc1cccc(CCNCc2csc(-c3ccc(C(F)(F)F)cc3)n2)c1	74
Cc1cc(N2CCC(NC3CCCC3Cc3ccc(F)cc3)CC2)nc(N)n1 (stereo unspecified)	96
C[C@H]1CCCN(CCNC(=O)c2ccc(-c3ccc4c(=O)[nH]ccc4c3)cc2)C1	58
